Test [1] is described as follows: binders of probe aFSTL3 on microarray, primary screen, stem cell growth factor project, biochemical, small-molecule microarray, fluorescence 635/667 (AID 1064).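 Further: measures binding of the biotinylated anti-FSTL3 antibody to printed compounds.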 Particulars: higher = more signal.
The nature of test [2]: binders from COS7 lysate, DM2A8 probe, primary screen, torsin A project, cell lysate, small-molecule microarray, fluorescence 635/667 (AID 1065). Particulars: higher = more signal, COS7 lysate expressing mutant human TOR1A.
Test [3] is described as follows: binders of probe aFGF2 on microarray, primary screen, stem cell growth factor project, biochemical, small-molecule microarray, fluorescence 635/667 (AID 1067).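 Further: measures binding of biotinylated aFGF2 protein to printed compounds on slides; z-score merges feature fluorescence and signal-to-noise across triplicate slides.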 Particulars: higher = more signal.
Test [4] in a line: binders of probe aFGF10 on microarray, primary screen, stem cell growth factor project, biochemical, small-molecule microarray, fluorescence 635/667 (AID 1071).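 Further: score merges 667 nm spot intensity and signal to noise from triplicate slides.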 Particulars: higher = more signal.
Test [5] addresses Neurogenic locus notch homolog protein 2 (Homo sapiens) (UniProt Q04721). The experiment in a line: Notch2 binders on small-molecule microarrays, primary screen, biochemical, small-molecule microarray, 635 nm fluorescence, stem cell growth factors (AID 1073). Particulars: Notch2 binding, higher = more signal.
Test [6] has as its target Pro-neuregulin-1, membrane-bound isoform (Homo sapiens) (UniProt Q02297). Nature of the test: NRG1 binders on small-molecule microarrays, primary screen, psychiatric disease protein project, biochemical, small-molecule microarray, fluorescence 635/667 (AID 1075).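 Further: score combines 667 nm spot fluorescence with signal to noise.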 Particulars: NRG1 binding, 635 nm fluorescence, higher = more signal.
Test [7] relates to Neuregulin-1 EGF-like domain. The experiment in a line: binders of neuregulin-1 EGF-like domain, primary screen, biochemical, small-molecule microarray, 635 nm fluorescence (AID 1081).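 Further: binding of the protein to compounds printed on small-molecule microarray slides.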 Particulars: small-molecule microarray binding, higher = more signal.
Test [8] is described as follows: FRG1 promoter luciferase signal modulators, primary screen, FRG1 inhibition for FSHD, cell-based, C2C12 myotubes, firefly/Renilla luciferase, luminescence (AID 1084). Particulars: higher = more signal, called active from +8 up or from −8 down.
Test [9] is described as follows: binders of probe aFST on microarray, primary screen, stem cell growth factor project, biochemical, small-molecule microarray, fluorescence 635/667 (AID 1086).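 Further: score merges 667 nm fluorescence with signal-to-noise of each printed compound spot.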 Particulars: higher = more signal.
The nature of test [10]: binders of probe aHhip on microarray, primary screen, stem cell growth factor project, biochemical, small-molecule microarray, fluorescence 635/667 (AID 1087).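 Further: score merges spot fluorescence at 667nm with spot signal to noise ratio.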 Particulars: higher = more signal.
The subject of test [11] is PRMT1 (protein arginine N-methyltransferase 1). The experiment in a line: PRMT1 binders on small-molecule microarrays, primary screen, biochemical, small-molecule microarray, 635 nm fluorescence (AID 1088).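 Further: binding of Prmt1 protein to compounds spotted on small-molecule microarray slides.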 Particulars: small-molecule microarray binding, higher = more signal.
A short description of test [12]: yeast growth modulation, basal conditions, primary screen, YJM789 clinical isolate, OD600, 24 h (AID 1089).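 Further: growth of clinical yeast isolate S. cerevisiae YJM 789 seeded 1000 cells per well; test concentration not given here.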 Particulars: S. cerevisiae YJM789 growth, higher = more signal, called active from +8 up or from −8 down.
Test [13] in a line: fission yeast growth modulation, primary screen, strain 972, OD600, 24 h, no modulator (AID 1090).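 Further: basal condition with compound alone and no growth modifier present; test concentration not given here.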 Particulars: S. pombe 972 growth, higher = more signal, called active from +8 up or from −8 down.
Test [14] in a line: S. cerevisiae growth modulation with rapamycin, primary screen, strain BY4716, OD600, 96 h (AID 1091). Further: test concentration not given here. Particulars: higher = more signal, called active from +8 up or from −8 down.
Test [15] deals with Torsin-1A-interacting protein 2 (Homo sapiens) (UniProt Q8NFQ8). The experiment in a line: LULL1 binders on small-molecule microarray, primary screen, cell lysate, human LULL1 lysate, 635/667 nm fluorescence (AID 1092).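 Further: probe is lysate of COS7 cells overexpressing human LULL1; score merges per-feature 667 nm fluorescence with signal-to-noise.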 Particulars: hLULL1 lysate binding, 635 nm fluorescence, higher = more signal.
Test [16] is described as follows: E. coli growth modulation, two-sided OD650, primary screen, E. coli filamentation project, strain DRC41, 24 h (AID 1093).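 Further: MC1000 strain lacking acrAB efflux and sulA so SOS filamentation is blocked; test concentration not given here.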 Particulars: OD650, 24 h, higher = more signal, called active from +8 up or from −8 down.
Test [17] can be described thus: small-molecule microarray binders of probe aLefty2, primary screen, biochemical, biotinylated probe, 635/667 nm fluorescence (AID 1094).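 Further: score merges spot fluorescence near 667 nm with spot signal-to-noise ratio.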 Particulars: higher = more signal.
In test [18] the test system is Noggin (protein binding on small-molecule microarray). Nature of the test: Noggin binders on small-molecule microarray, primary screen, biochemical, 635/667 nm fluorescence (AID 1095).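 Further: score merges 667 nm feature fluorescence with signal to noise over triplicate slides.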 Particulars: 635 nm fluorescence, higher = more signal.
For test [19], the target named is Neurogenic locus notch homolog protein 3 (Homo sapiens) (UniProt Q9UM47). The experiment in a line: NOTCH3 binders on small-molecule microarray, primary screen, biochemical, 635/667 nm fluorescence (AID 1096). Particulars: NOTCH3 binding, 635 nm fluorescence, higher = more signal.
Test [20] can be described thus: small-molecule microarray binders of probe aEGFR, primary screen, biochemical, biotinylated probe, 635/667 nm fluorescence (AID 1097).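 Further: probe is a biotinylated anti-EGFR antibody binding compounds printed on slides; score combines fluorescence near 667 nm and signal to noise of each spot.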 Particulars: higher = more signal.

The structures appear in SMILES notation. Activity calls are given as the source filed them.

Sequence of Neurogenic locus notch homolog protein 2 (Homo sapiens) (Q04721 whole entry, looked up, canonical isoform): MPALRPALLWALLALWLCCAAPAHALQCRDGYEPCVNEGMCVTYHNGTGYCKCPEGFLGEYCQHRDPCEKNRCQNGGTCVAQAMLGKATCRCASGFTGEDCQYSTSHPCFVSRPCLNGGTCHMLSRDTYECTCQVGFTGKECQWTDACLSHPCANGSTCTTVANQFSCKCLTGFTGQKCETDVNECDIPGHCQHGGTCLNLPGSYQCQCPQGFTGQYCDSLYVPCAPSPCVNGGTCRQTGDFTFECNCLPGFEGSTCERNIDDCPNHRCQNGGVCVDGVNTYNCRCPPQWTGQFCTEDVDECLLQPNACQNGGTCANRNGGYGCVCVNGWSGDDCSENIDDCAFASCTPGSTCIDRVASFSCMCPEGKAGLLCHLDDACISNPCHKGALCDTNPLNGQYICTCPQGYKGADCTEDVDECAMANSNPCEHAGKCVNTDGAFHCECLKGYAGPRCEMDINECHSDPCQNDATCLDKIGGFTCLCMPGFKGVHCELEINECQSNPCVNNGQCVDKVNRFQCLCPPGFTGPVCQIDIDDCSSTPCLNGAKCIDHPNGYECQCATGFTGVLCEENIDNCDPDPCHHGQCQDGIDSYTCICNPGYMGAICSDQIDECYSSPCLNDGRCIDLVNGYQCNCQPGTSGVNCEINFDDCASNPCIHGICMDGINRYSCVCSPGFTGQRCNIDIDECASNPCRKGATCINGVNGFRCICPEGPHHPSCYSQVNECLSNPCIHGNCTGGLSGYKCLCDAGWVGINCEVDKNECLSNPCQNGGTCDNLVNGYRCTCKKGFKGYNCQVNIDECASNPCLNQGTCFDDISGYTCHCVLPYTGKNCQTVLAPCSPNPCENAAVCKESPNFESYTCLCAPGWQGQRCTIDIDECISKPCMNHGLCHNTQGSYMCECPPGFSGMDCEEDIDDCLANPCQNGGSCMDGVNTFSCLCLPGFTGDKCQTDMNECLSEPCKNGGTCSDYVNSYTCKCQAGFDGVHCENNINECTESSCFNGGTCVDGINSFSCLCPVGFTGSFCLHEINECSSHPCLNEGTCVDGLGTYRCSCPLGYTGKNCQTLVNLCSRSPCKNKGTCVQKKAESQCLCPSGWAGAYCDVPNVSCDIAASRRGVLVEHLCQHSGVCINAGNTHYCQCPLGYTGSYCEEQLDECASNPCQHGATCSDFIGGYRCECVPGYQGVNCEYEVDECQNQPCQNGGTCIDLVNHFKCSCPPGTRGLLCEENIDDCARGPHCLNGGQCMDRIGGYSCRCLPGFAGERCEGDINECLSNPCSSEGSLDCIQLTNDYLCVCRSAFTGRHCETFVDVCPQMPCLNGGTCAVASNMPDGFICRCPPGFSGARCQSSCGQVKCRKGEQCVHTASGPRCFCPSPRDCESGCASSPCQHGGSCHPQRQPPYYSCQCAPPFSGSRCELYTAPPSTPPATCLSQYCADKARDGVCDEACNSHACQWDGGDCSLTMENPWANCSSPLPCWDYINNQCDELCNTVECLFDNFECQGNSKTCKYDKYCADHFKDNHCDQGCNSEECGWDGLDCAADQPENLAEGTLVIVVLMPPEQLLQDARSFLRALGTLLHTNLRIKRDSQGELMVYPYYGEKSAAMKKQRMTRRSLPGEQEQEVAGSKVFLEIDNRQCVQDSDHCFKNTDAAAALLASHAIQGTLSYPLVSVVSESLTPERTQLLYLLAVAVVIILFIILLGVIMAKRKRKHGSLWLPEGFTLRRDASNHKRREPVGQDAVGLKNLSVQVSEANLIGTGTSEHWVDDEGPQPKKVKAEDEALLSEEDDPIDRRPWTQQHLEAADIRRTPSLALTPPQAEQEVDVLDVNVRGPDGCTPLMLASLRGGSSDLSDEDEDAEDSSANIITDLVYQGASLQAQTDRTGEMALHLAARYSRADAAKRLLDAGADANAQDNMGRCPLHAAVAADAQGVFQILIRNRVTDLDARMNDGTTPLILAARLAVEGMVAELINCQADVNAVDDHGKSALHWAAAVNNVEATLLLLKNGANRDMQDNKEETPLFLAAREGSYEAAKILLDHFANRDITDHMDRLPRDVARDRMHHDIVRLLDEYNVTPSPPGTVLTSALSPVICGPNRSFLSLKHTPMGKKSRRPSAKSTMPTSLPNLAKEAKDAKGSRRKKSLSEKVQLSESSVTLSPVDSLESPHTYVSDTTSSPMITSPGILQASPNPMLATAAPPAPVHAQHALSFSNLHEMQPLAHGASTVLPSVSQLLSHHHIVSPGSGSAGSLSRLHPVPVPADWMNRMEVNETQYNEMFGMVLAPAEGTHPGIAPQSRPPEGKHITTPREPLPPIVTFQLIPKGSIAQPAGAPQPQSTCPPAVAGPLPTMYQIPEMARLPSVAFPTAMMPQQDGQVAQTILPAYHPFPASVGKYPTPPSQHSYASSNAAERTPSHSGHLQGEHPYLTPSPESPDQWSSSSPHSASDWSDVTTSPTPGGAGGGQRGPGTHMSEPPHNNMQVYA
Sequence of Torsin-1A-interacting protein 2 (Homo sapiens) (Q8NFQ8 whole entry, looked up): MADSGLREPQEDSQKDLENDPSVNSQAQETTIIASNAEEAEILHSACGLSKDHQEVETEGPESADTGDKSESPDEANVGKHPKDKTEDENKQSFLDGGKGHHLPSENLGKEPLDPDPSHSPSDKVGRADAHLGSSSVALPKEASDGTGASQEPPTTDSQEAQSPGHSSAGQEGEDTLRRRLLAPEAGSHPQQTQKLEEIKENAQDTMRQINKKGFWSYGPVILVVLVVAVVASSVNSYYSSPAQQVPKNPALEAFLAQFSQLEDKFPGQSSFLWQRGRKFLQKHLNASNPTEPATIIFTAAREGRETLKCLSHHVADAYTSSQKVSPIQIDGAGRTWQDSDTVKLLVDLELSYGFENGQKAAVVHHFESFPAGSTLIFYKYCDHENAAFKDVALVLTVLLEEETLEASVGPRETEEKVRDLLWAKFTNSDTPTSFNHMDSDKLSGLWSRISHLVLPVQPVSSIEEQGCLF
Sequence of Pro-neuregulin-1, membrane-bound isoform (Homo sapiens) (Q02297 whole entry, looked up, the tested form may be a part, canonical isoform): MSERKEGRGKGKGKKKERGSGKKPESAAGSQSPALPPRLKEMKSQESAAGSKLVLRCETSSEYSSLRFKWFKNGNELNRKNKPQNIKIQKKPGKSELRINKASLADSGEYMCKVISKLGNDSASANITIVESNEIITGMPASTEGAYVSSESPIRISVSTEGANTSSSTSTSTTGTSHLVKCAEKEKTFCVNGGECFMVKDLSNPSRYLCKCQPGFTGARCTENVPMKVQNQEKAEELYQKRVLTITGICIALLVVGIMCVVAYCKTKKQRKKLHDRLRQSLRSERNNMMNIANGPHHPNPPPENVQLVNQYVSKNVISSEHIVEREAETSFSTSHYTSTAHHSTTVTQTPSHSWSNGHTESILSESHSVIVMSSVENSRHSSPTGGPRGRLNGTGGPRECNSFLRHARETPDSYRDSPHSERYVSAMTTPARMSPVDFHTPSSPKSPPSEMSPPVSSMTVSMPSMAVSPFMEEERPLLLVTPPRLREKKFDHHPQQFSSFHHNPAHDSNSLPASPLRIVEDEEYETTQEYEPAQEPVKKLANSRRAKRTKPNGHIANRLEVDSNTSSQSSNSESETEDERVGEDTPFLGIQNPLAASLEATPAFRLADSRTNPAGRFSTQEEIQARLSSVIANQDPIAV

`[N-]=[N+]=Nc1ccccc1C[C@@]1(C(=O)NCC(O)CO)N=C(c2ccc(OCCCO)cc2)O[C@@H]1c1ccccc1` (stereo not given in full): the composite z-score was 0.134 in test [1]; -0.243 in [2]; -0.073 in [3]; 0.165 in test [4]; 0.513 in test [5]; 0.706 in test [6]. For the same compound, the composite z-score in test [7] is 1.1; in [9] it was 0.146; in test [10] it was -0.0994; in [11], 0.376; in test [15] it was 2.81; in test [17] it was -0.0021. Moreover, the composite z-score was -0.264 in test [18], -0.405 in [19] and -0.151 in test [20]. For the same compound, the z-score in test [8] was -2.46 (inactive); in test [12], -0.558 (inactive); in [13], -1.09 (inactive); in test [14], -1.31 (inactive); in test [16], 0.883 (inactive).

In the case of `COc1ccccc1CN1C(=O)c2ccccc2[C@](Cc2ccccc2I)(C(=O)NCC(C)C)[C@@H]1c1ccc(CO)cc1`, the composite z-score in [1] was 1.21; in test [2], 0.204; in test [3], -0.0049; in test [4], -0.452; in test [5], -0.396; in test [6], 1.2. In addition, the composite z-score in test [7] was determined as 1.15; in test [9], 0.0126; in [10], 0.142; in test [11], 1.33; in test [15], 2.11; in [17], 0.103. In addition, the composite z-score was -0.371 in [18], 0.139 in test [19] and -0.0721 in test [20]. Moreover, the z-score in [8] was -2.55 (inactive); in test [12], -0.747 (inactive); in test [13] it was -0.652 (inactive); in test [14] it was 0.0134 (inactive); in test [16], 2.2 (inactive).

For `C=CC1c2cc(O)c(OC)cc2CCN1C` (stereo not given), the composite z-score was 0.0043 in [1]; -0.231 in test [2]; -0.103 in [3]; 0.275 in [4]; -0.208 in test [5]; 0.0582 in test [6]. For the same compound, the composite z-score in [7] is 1.06; in test [9] it was 0.0531; in test [10] it was 0.0373; in [11], -0.648; in test [15], 0.134; in test [17], 0.0112. For the same compound, the composite z-score is -0.542 in test [18], -0.821 in [19] and -0.135 in test [20]. The z-score was -0.201 (inactive) in test [8]; -0.763 (inactive) in test [12]; -0.819 (inactive) in test [13]; 0.0904 (inactive) in test [14]; -0.223 (inactive) in test [16].

`CC(C)C[C@H]1NC(=O)C([C@@H](C)OCc2ccccc2)NC(=O)[C@@]23C(=O)N[C@@H](Cc4ccccc4)C2[C@H](C)[C@@]2(C)O[C@H]2C3/C=C/C/C=C\CNC1=O` (stereo not given in full): the composite z-score is -0.61 in test [1]; 0.583 in test [2]; -0.0712 in test [3]; 0.775 in test [4]; 0.831 in [5]; 1.21 in test [6]. Besides, the composite z-score was determined as 1.06 in test [7]; 0.517 in test [9]; 3.36 in test [10]; 1.55 in [11]; 2.01 in [15]; 0.039 in test [17]. Further, the composite z-score in [18] stood at 0.697; in test [19] it was 1.1; in test [20], 0.138. For the same compound, the z-score is 2.71 (inactive) in test [8]; -0.099 (inactive) in [12]; -1.21 (inactive) in test [13]; 0.206 (inactive) in test [14]; -0.281 (inactive) in test [16].

As for `COc1ccc(C(O)C2C=CC3C(=O)N(c4ccccc4)C(=O)C3N2Nc2ccc(C#N)cc2)cc1OCc1ccccc1` (stereo not given), the composite z-score in test [1] came to 1.98; in [2] it was 1.55; in test [3], 0.19; in test [4], 0.472; in [5], 1.34; in test [6] it was 2.02. Also, the composite z-score in test [7] was found to be 0.823; in test [9], 1.09; in test [10] it was 0.0053; in test [11], 1.3; in [15], 2.6; in test [17], 0.455. Also, the values for the composite z-score in [18], in test [19] and in [20] were -0.634, 1.11 and 0.0808, respectively. The z-score in [8] was 0.686 (inactive); in [12], -0.598 (inactive); in test [13] it was 1.66 (inactive); in test [14], 1.38 (inactive); in test [16], -1.16 (inactive).

For the origin of these results see PubChem BioAssay.
